Experiment in all cases: NCI-60 one-dose screen, 48 h (100 = growth as untreated, 0 = no growth, -100 = all killed)
Holding throughout (conditions): 10 µM unless noted

Experiment [1] concerns NCI-H23 lung.
Experiment [2] concerns NCI-H226 lung.
Experiment [3] relates to NCI-H322M lung.
Experiment [4] concerns HOP-62 NSCLC.
The subject of experiment [5] is NCI-H460 lung.
For experiment [6], the system named is HOP-92 NSCLC.
Experiment [7] deals with A549/ATCC NSCLC.
The test system of experiment [8] is COLO 205 colon.
Experiment [9] deals with DU-145 prostate.
Experiment [10] deals with K-562 leukemia.
In experiment [11] the test system is MALME-3M melanoma.
The subject of experiment [12] is MDA-MB-231 breast.
In experiment [13] the test system is SF-268 CNS.
Experiment [14] relates to SF-295 CNS.
The subject of experiment [15] is SF-539 CNS.
Experiment [16] concerns UACC-257 melanoma.
The subject of experiment [17] is M14 melanoma.
Experiment [18] has as its system 786-0 renal.
Experiment [19] deals with RXF 393 renal.

About 83,000 compounds went through this panel and 20% of them were active in at least one assay; those are over-represented in the sample as a whole.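 Interpretation: 100, growth as untreated; towards 0, rising growth inhibition; 0, no net growth; 0 to -100, cell death. Compounds scoring below 10 were considered active.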 Unmarked numbers belong to inactive results. The source made the active and inactive calls.

Take `O=C(Nc1nn2c(-c3cc(C(F)(F)F)cc(C(F)(F)F)c3)nnc2s1)C1CCCC1`: the growth in experiment [1] was -2.97% (active); in experiment [2], 9.1% (active); in experiment [3] it was 4.33% (active); in experiment [4], 8.91% (active); in [5] it was 3.63% (active); in [6], -24.2% (active). Further, the growth in experiment [7] is 7.1% (active); in experiment [8] it was -82.5% (active); in [9], 33.1%; in experiment [10], 6.69% (active); in [11] it was 10.4%; in [12], -32% (active). Besides, the growth is 28.4% in experiment [13]; 1.49% (active) in [14]; 12.8% in experiment [15]; 4.69% (active) in experiment [16]; 7.59% (active) in experiment [17].
`Cc1nn(-c2ccccc2)cc1/C=C1\SC(N2CCCCC2)=NC1=O`: the growth in experiment [1] is 104%; in [2] it was 86.7%; in [3], 100%; in [4], 103%; in experiment [5], 95.2%; in experiment [6] it was 76.7%. Moreover, the growth is 90.1% in experiment [7]; 83.6% in experiment [18]; 66.9% in experiment [8]; 91.4% in [9]; 32.1% in experiment [10]; 76.4% in experiment [12]. In addition, the growth was 86% in experiment [19]; 91.3% in experiment [13]; 128% in experiment [14]; 60.9% in [15]; 99.3% in experiment [16]; 92.6% in experiment [17].
Regarding `CCOC(=O)C1C(=O)NC(C(=O)OCC)(C(=O)OCC)C1CC` (configuration not stated), the growth in [1] is 112%; in [2], 97.7%; in experiment [3] it was 119%; in experiment [4], 109%; in [5] it was 117%; in [6] it was 98%. Besides, the growth in [7] was 97.2%; in experiment [18] it was 107%; in experiment [8], 114%; in [9], 117%; in [10], 114%; in experiment [12], 98.7%. Besides, the growth in [19] was 116%; in experiment [13], 108%; in [14], 113%; in [15], 122%; in [16], 106%; in [17] it was 110%.
`Nc1ccccc1-c1ccn[nH]1`: the growth in experiment [1] is 110%; in experiment [2] it was 86.8%; in [3] it was 93.8%; in experiment [4], 87.4%; in [5], 104%; in experiment [6], 91.4%. The growth in experiment [7] is 89.6%; in [18], 98.9%; in [8] it was 86.6%; in [9], 101%; in experiment [10] it was 78.5%; in [12], 101%. The growth in experiment [19] was 111%; in experiment [13], 88.8%; in [14] it was 101%; in experiment [15] it was 97.9%; in experiment [16], 103%; in [17] it was 94.2%.
As for `C/C(=C\CCc1ccoc1)CC/C=C(\C)CCCN1CCOCC1`, the growth in experiment [1] is 46.2%; in experiment [2] it was 70.6%; in [3] it was 84.5%; in experiment [4], 69.1%; in experiment [5] it was 54.3%; in experiment [6] it was 57.4%. Besides, the growth in experiment [18] is 69.4%; in experiment [8], 40.9%; in experiment [9], 73.9%; in experiment [10] it was 20.6%; in [11], 55.8%; in experiment [12], 43.7%. For the same molecule, the growth is 50.1% in experiment [19]; 72.6% in experiment [13]; 67.8% in experiment [14]; 78.2% in experiment [15]; 53.4% in experiment [16]; 62.6% in experiment [17].
`COc1cc(/C=C/C(=O)C(C(=O)/C=C/c2ccc(OC(=O)CCNC34CC5CC(CC(C5)C3)C4)c(OC)c2)C(=O)CCNC23CC4CC(CC(C4)C2)C3)ccc1OC(=O)CCNC12CC3CC(CC(C3)C1)C2` (configuration not stated): the growth in [1] is 32.2%; in experiment [2], 31.4%; in experiment [3], 51.6%; in experiment [4] it was 29.8%; in experiment [5], 7.93% (active); in experiment [6], 44.6%. For the same molecule, the growth in experiment [18] was -53.3% (active); in experiment [8] it was 17.7%; in experiment [9], -48.8% (active); in experiment [10], 0.83% (active); in experiment [11], 18.6%; in experiment [12], 13.3%. Besides, the growth in experiment [19] was -68.8% (active); in experiment [13], 28.2%; in [14], 37.5%; in [15], -23.7% (active); in experiment [16], 48.1%; in [17], -1.22% (active).
Consider `O=C1C(=O)/C(=C/c2ccccc2)CCCCCC/C1=C/c1ccccc1`, for which the growth in experiment [1] is 42.3%; in experiment [2], 101%; in experiment [3], 94.5%; in experiment [4] it was 10.3%; in experiment [5] it was 90.4%; in experiment [6], 90.3%. The growth is 86.6% in experiment [18]; 99.6% in [8]; 64.6% in experiment [9]; 4.05% (active) in [10]; 90.9% in [11]; 96.2% in experiment [12]. Moreover, the growth in experiment [19] was -11.6% (active); in experiment [13] it was 60.6%; in experiment [14], 76.5%; in experiment [15] it was 103%; in experiment [16], 75.3%; in experiment [17], 50%.
For the molecule `O=C(/C=C/c1c(-c2ccccc2)[nH]c2ccccc12)S(=O)(=O)c1ccccc1`, the growth in [1] was 73%; in experiment [2], 69.1%; in experiment [3], 93%; in [4], 69.3%; in experiment [5], 43.8%; in experiment [6], 47.8%. The growth in experiment [18] is 74.4%; in experiment [8] it was 80.6%; in [9], 76%; in experiment [10] it was 9.37% (active); in experiment [11], 88.2%; in experiment [12], 63.3%. For the same molecule, the growth in experiment [13] was 89.5%; in [14] it was 63.5%; in experiment [15] it was 89.5%; in experiment [17], 51.7%.
For `Cn1c(=O)c2[nH]c(=S)n(Cc3ccccc3)c2n(C)c1=O`, the growth in experiment [1] was 93.1%; in [2], 104%; in experiment [3], 118%; in experiment [4], 70%; in experiment [5], 110%; in experiment [6] it was 91.8%. Also, the growth in [18] was 102%; in [8], 109%; in experiment [9] it was 105%; in [10] it was 84.6%; in [12], 101%; in experiment [19], 120%. In addition, the growth in experiment [13] is 95.8%; in [14], 118%; in experiment [15], 93.8%; in experiment [16], 90.4%; in experiment [17], 99.7%.
Take `Cc1ccc(N/N=C(/C(=O)c2ccc(Cl)cc2)c2nc(C)cc(=O)[nH]2)cc1`: the growth in [1] is 111%; in experiment [2], 107%; in [3], 106%; in [4], 94.2%; in [5] it was 105%; in experiment [6], 91%. The growth was 82.9% in [18]; 116% in experiment [8]; 102% in experiment [9]; 91.7% in experiment [10]; 126% in experiment [11]; 95.9% in [12]. In addition, the growth in experiment [19] is 40.7%; in experiment [13], 107%; in experiment [14], 90%; in experiment [15], 85.3%; in experiment [16], 105%; in [17], 82.7%.
Regarding `COc1cc(-c2n[nH]nc2-c2ccccn2)cc(OC)c1OC`, the growth in experiment [1] was 98.2%; in [2], 90.3%; in experiment [3], 95.8%; in experiment [4], 97.5%; in [5] it was 104%; in experiment [6] it was 86.3%. Further, the growth was 96.4% in [18]; 119% in [8]; 112% in experiment [9]; 90.6% in [10]; 90.5% in [11]; 98.3% in experiment [12]. Also, the growth in experiment [13] was 114%; in [14], 115%; in [15] it was 104%; in experiment [17] it was 113%.

The record behind these values is PubChem BioAssay (NCI).
